# Screening data from PubChem.
# Most compounds without a hit are left out; they make up all but 2.8% or so of the library.
# pCIP destab: p/CIP-EGFP fusion destabilizers, primary screen, fluorescence, F442A cells | Q05BA5 | AID 1984, 2009 | 16 h | 0.01% of 290,000 active | decrease of EGFP signal, % at 10 µM;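 active = EGFP signal decrease of at least 30% at 10 µM or well 3 SD below plate mean, unless failing retest; inactive = the rest, including hits failing retest or dose response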
# AHR activator: AHR activators, primary screen, cell-based, luminescence, luciferase reporter, human; AHR-responsive luciferase reporter cells; 2.5% of 320,000 active; AID 2796, 2010; activation, % at 5 µM; in the data active = activation above about 47%;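 note: 0% = vehicle wells and 100% = reference agonist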
# Target sequence (P35869 whole entry, looked up): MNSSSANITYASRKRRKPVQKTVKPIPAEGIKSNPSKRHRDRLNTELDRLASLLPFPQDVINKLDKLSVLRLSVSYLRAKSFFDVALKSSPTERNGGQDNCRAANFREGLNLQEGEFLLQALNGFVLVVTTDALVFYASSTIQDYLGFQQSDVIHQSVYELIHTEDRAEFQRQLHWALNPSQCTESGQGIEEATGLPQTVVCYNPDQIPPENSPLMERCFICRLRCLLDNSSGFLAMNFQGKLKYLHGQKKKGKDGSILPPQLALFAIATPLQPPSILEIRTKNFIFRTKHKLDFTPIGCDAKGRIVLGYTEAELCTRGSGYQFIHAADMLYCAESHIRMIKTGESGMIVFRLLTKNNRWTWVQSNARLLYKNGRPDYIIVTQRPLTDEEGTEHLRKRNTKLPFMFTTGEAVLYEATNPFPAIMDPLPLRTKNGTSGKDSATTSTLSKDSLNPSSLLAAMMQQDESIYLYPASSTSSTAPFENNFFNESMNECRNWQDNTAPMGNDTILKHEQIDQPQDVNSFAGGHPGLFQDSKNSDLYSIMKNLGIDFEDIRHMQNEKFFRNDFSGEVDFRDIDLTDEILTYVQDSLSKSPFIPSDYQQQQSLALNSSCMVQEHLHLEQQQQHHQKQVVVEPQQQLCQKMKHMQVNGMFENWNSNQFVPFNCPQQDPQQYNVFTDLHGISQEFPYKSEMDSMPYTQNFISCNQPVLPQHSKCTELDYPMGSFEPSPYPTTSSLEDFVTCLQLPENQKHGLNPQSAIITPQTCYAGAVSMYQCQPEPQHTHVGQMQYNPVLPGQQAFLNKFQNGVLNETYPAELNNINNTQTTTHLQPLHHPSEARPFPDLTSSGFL
# Platelet DG rel: inhibitors of platelet dense granule secretion, primary screen, cell-based, MLPCN, human platelets | inhibition, %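 (compounds screened at 7.5 µM in platelet-rich plasma)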 | 0.22% of 300,000 active | human platelet-rich plasma, SFLLRN dense granule ATP release, luminescence;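 active = mean replicate score, as percent of positive control, at or above 50; inconclusive = mean below 50 but at least one replicate at or above 50; inactive = mean and every replicate below 50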
# HIF act: HIF pathway transcriptional activators, primary screen, cell-based, U2OS HRE-luciferase, luminescence; activation, % at 7.5 µM (by protocol); 0.32% of 300,000 active; U2OS HRE-luciferase reporter; normalized: DMSO 0%, desferrioxamine 100%;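 active = mean activation of at least 10% of the iron chelator positive control signal, with at least half of replicates also reaching 10%; inconclusive = mean and replicate majority disagree about reaching 10%; inactive = mean and most replicates under 10%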
# PolyA inh: polyadenylation inhibitors in yeast reporter cells, primary screen, luminescence, S. cerevisiae; S. cerevisiae SKY197-pL101 polyadenylation reporter, beta-gal luminescence; efflux-impaired pdr1/pdr3 knockout yeast; score 100 = 6 SD above DMSO; activity score, % at 12 µM; 0.02% of 300,000 active; AID 1875, 2009;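 active = lowest replicate activity score at least 50, where 100 means six control SD above control mean; inconclusive = lowest score under 50 but half or more replicates reach 50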;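 note: yeast exposed to compound for 9 h at 30 °C; higher score means more reporter readthrough which indicates perturbed polyadenylation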
# The depositor's hits bear a star; ? = inconclusive; / = not tested or not shown.
SMILES,pCIP destab,AHR activator,Platelet DG rel,HIF act,PolyA inh
COc1ccccc1/C=N/NC(=O)c1ccccc1Cl,-5.0,10.5,-0.3,0.6,6.1
Cc1nc2sccn2c(=O)c1S(=O)(=O)N1CCN(c2cccc(Cl)c2)CC1,-4.7,-1.2,54.4*,-0.2,16.0
COc1ccc(S(=O)(=O)Nc2cc3c4c(oc3c3ccccc23)CC(C)(C)CC4=O)cc1,-19.0,37.9,6.7,0.6,-11.5
O=C(Nc1ccc(-c2nc3ccccc3[nH]2)cc1)C1CCCO1 (centres undefined),-1.7,2.3,87.3*,/,4.2
COC(=O)/C=C1/S/C(=N/N=C/c2ccc(N(C)C)cc2)NC1=O,-4.4,2.6,1.6,-0.5,-12.0
Cc1cc(C(F)F)nn1CC(=O)NCc1ccccc1F,-4.3,18.5,-6.1,-0.1,-4.1
CCCNC(=S)Nc1cccc(C(F)(F)F)c1,-16.6,3.2,11.6,0.0,-5.6
COc1cc2c(cc1OC)-c1cc(NC3CCCC3)nc(=O)n1CC2,-15.0,7.4,26.0,-0.2,-3.9
Cn1c(O)c(/C=C2\C=NN=C2c2ccccc2)sc1=S,7.1,74.9*,0.4,-0.1,-30.3
Cc1ccc2c(c1)N1C(=O)c3ccccc3C1C1=C(CC(C)(C)CC1=O)N2 (centres undefined),3.6,49.7*,13.1,-1.2,9.4
O=C(Nc1nc2cc3c(cc2s1)OCCO3)c1cccc(N2C(=O)CCC2=O)c1,-4.7,52.2*,2.9,1.1,10.4
O=C(Nc1ccccc1Cl)Oc1ccc(Cl)cc1Cl,-0.7,50.4*,12.4,0.8,-7.4
Brc1ccc(-c2nc(N/N=C/c3cccnc3)c3ccccc3n2)cc1,1.9,42.6,72.5*,2.3,1.8
Cc1ccc(NC(=O)c2ccc(S(=O)(=O)N3CCCCC3)cc2)nc1,/,4.2,/,/,/
COc1ccc(N2CCN(c3ccc(N4C(=O)COCC4=O)cc3[N+](=O)[O-])CC2)cc1,-2.4,0.2,0.0,-0.2,1.2
Brc1ccc(C2=CC(c3cccs3)n3ncnc3N2)cc1 (centres undefined),-83.0,84.5*,4.1,-0.6,-33.1
O=C(NCc1ccc2c(c1)OCO2)Nc1cccc2ccccc12,-5.5,8.7,18.4,0.1,6.3
CCCCn1c(N)c(N(CCOC)C(=O)c2cccc(S(=O)(=O)N(CC)c3ccccc3)c2)c(=O)[nH]c1=O,/,3.4,0.5,0.3,-3.1
Cc1nnc(NC(=O)CSc2nnc(CC(=O)Nc3ccccc3F)n2C)s1,-0.7,1.2,2.4,0.1,6.1
O=C1CN(c2ccccc2)C(=S)N1C(=O)c1ccc(Br)cc1,-6.7,3.0,16.1,5.6,11.8
CCOc1ccc(N=Nc2c(C)[nH]n(-c3ccccc3)c2=O)cc1,-0.7,49.7*,4.3,-0.1,-13.5
COC(=O)c1ccc2nc(-c3ccc4c(c3)OCO4)cn2c1,1.7,-1.3,6.2,-3.0,-16.6
CCCOc1cccc(C(=O)Nc2cccc(NC(=O)c3ccco3)c2)c1,-14.0,47.7*,-3.1,-1.1,-3.9
CC1CC1c1ccc(/C=C(\C#N)C(=O)Nc2ccccc2Cl)o1 (centres undefined),-2.5,50.2*,-2.8,1.4,14.0
COCCNC(=O)CCC(=O)NNc1nc2ccccc2c2nc(-c3ccccc3)nn12,-1.0,60.5*,4.4,0.0,-2.7
SMILES,pCIP destab,AHR activator,Platelet DG rel,HIF act,PolyA inh
CCN(C(=O)COC(=O)CNC(=O)c1ccc(Cl)cc1Cl)c1c(N)n(Cc2ccccc2)c(=O)[nH]c1=O,/,-3.1,/,/,/
CCCCCC(=O)NC(=S)NC1C2CC3CC(C2)CC1C3 (centres undefined),13.0,3.0,2.0,0.2,16.3
CN(C)c1ccc(N/C=C/C(=O)c2ccc(F)cc2)cc1,-12.7,9.2,95.3*,2.7,-1.5
CCOc1cc(N2CCOCC2)c(OCC)cc1NC(=O)c1[nH]c(C)c(C(C)=O)c1C,/,-2.7,/,/,/
Cc1ccc(S(=O)(=O)NNC(=O)c2cc3cc4ccccc4nc3s2)cc1,-11.7,14.6,-4.2,0.1,13.4
Clc1cccc(-c2nc(NCCCN3CCOCC3)c3ccccc3n2)c1,-18.1,13.5,-3.7,-1.1,-5.0
COc1cccc(-n2c(SCC(=O)N3CCOCC3)nc3c([nH]c4ccccc43)c2=O)c1,/,26.6,15.8,456.9*,-17.1
Cc1cccc(NC(=O)CC2Nc3cccc4cccc(c34)NC2=O)c1 (centres undefined),-5.6,74.7*,8.8,-0.5,2.5
O=C(COC(=O)c1ccccc1Nc1ccccc1)NCc1ccccc1Cl,-8.2,-0.8,-9.6,683.2*,5.7
Oc1cccc(Nc2ncnc3ccccc23)c1,-5.2,10.4,-1.6,1.9,18.1
CCN1CCN(C(=O)CN2C(=O)COc3ccc(C)cc32)CC1,5.3,-1.6,-2.9,-0.4,?
COCc1cc(C)nc(SCc2nc3ccccc3c(=O)[nH]2)c1C#N,-14.4,33.9,7.1,0.1,29.4
COc1ccc(CN2CCNC(=O)C2CC(=O)NCC(C)(C)N2CCOCC2)cc1C (centres undefined),-1.0,61.0*,?,-0.4,2.3
CN(C)S(=O)(=O)c1cccc(C(=O)Nc2ccccc2Cl)c1,3.4,-0.2,2.6,0.3,6.1
N#Cc1ccc(-c2csc(NNC(=O)c3ccccc3)n2)cc1,1.3,42.0,-18.4,0.0,-5.6
CCOc1ccccc1OCC(=O)Nc1cccc(S(=O)(=O)NC2=NCCCCC2)c1,/,1.4,/,/,/
COc1cccc(/C=N/NC(=O)C(=O)N/N=C/c2cccc(OC)c2OC)c1OC,-17.1,4.8,?,0.3,4.1
Nc1ccc2nc(-c3ccccc3)[nH]c2c1,10.1,67.0*,4.3,4.9,-5.2
COc1ccccc1NC(=O)c1nc(S(=O)(=O)Cc2ccccc2)ncc1Cl,-14.3,59.7*,8.0,634.4*,-46.2
Cc1c(=O)n(OCc2cccc(F)c2)c2ccccc2[n+]1[O-],4.5,84.0*,-3.3,-0.3,1.0
O=[N+]([O-])c1ccc(Cl)c(S(=O)(=O)Nc2cccc(S(=O)(=O)NC3=NCCC3)c2)c1,/,52.3*,/,/,/
O=C(NNC(=O)C1CC1)c1cc(Cl)nc2ccccc12,4.4,16.2,-8.0,-1.0,13.5
Cc1cc(C)c2[nH]c(=O)c(C(c3nnnn3C3CCCC3)N3CCOCC3)cc2c1 (centres undefined),-6.6,/,/,/,/
Cc1ccc(-c2nc3n(n2)Cc2ccccc2-3)cc1,-10.5,41.2,18.1,-3.6,3.6
COc1ccc(OC)c(NC(=O)CSc2nnc(NC(=O)c3ccco3)s2)c1,-6.9,1.3,2.3,-2.7,?
Clc1ccc(C2=Nn3c(nnc3-c3n[nH]c4c3CCC4)SC2)cc1,-0.3,48.8*,1.1,-0.2,0.8
CC1CC(C)CN(C(=O)c2cc3ccccc3o2)C1 (centres undefined),/,58.0*,-14.1,1.8,1.7
